ssDAF12 agonist – activates DAF-12 receptor from parasite S. stercoralis; HEK293 ssDAF-12/GRIP1 lit1-tk-luc reporter, luminescence; % of 3 µM dafachronic acid response; 370,000 compounds, 1% hits; activation, % at 6.8 µM; AID 652126;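 active = activation above the mean over all tested compounds plus 3 SD, cut at about 0.9% in these data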
DAX1 inh-1 – inhibitors of human orphan nuclear receptor DAX1 (NR0B1); P51843; HEK293 Gal4-DAX1 luciferase reporter, luminescence; inhibition, % at 6.75 µM; 340,000 compounds, 0.99% hits;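 active = inhibition above the mean over all tested compounds plus 3 SD, cut at about 4.2% in these data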;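 note: inhibition shows as a rise in luminescence from relieved DAX1 repression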
Target sequence (P51843 207-470 limits assumed): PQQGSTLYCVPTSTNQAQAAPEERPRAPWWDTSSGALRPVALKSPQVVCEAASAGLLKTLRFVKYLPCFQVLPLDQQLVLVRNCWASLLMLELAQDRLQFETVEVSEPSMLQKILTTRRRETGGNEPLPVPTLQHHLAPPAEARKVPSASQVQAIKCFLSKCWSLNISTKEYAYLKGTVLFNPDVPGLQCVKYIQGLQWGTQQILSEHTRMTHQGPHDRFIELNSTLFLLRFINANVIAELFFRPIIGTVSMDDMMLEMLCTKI
hgDAF-12 ag – agonists of H. glycines DAF-12 nuclear receptor; activation, % at 6.8 µM; 370,000 compounds, 1.8% hits; HEK293 GAL4-hgDAF12 UAS-luciferase reporter, agonist luminescence; normalized to butyrate control; AID 687014;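 active = activation above a cutoff set at the mean of all screened compounds plus 3 SD, cut at about 10% in these data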
hcDAF-12 act – activates DAF-12 receptor from parasite H. contortus. 370,000 compounds, 1.4% hits. HEK293 hcDAF-12 lit1-tk-luc reporter, luminescence; 0% DMSO, 100% Δ7-dafachronic acid. activation, % at 6.8 µM. AID 652067;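 active = activation above the mean of all tested compounds plus 3 SD, cut at about 5.5% in these data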
DAX1 inh-2 – inhibitors of DAX1 repression of SF-1 activated StAR promoter | HEK293T StAR-luciferase reporter, SF-1/DAX-1 repression relief | AID 652010 | inhibition, % at 6.8 µM | 370,000 compounds, 1.1% hits;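 active = inhibition above the mean over all tested compounds plus 3 SD, cut at about 3.6% in these data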;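 note: higher inhibition means more luminescence from relief of DAX-1 repression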
LXRb hcDAF ctr – counter-screen for hcDAF-12 agonists: agonists of human LXR-beta. shares compounds with hcDAF-12 act. HEK293 Gal4-LXR tk-luc reporter, luminescence, 24 h; normalized: DMSO 0%, positive control 100%. activation, % at 6.8 µM. 3,400 tested, under 10 active. AID 743027;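 active = mean percent activation of the reporter above a cutoff set as the average over tested compounds plus their standard deviation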
hcDAF12 ag – hcDAF-12 agonism, confirmation assay; HEK293 hcDAF-12 lit1-tk-luc reporter, luminescence; % of Δ7-dafachronic acid response; AID 743032; 3,400 compounds, 61% hits; shares compounds with hcDAF-12 act; activation, % at 6.8 µM;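 active = mean activation across triplicate tests above the threshold derived from the earlier primary screen, cut at about 5.5% in these data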
Each line names hits and unclear results; the compound was inactive in the other large screens (follow-up assays come after a bar, where shown). An excerpt weighted towards active compounds, which were near 4.1% of everything screened.

CCOC(=O)c1c(C)nc(-c2ccccc2)nc1N	ssDAF12 agonist 1.5, DAX1 inh-1 4.8, hgDAF-12 ag 15.6, hcDAF-12 act 9.2 | LXRb hcDAF ctr inactive | hcDAF12 ag 13.9
CC1CCN(S(=O)(=O)c2ccc(NC(=O)CCN3C(=O)C4CC=CCC4C3=O)cc2)CC1 (configuration not stated)	none
Cc1cc(OCC(=O)Nc2ccccc2C)no1	none
Cc1ccc(NN=C2c3ccccc3-c3ccccc32)cc1	hcDAF-12 act 11 | LXRb hcDAF ctr inactive | hcDAF12 ag 9.0
CC/C(=N/Nc1ccccc1)c1cnnc(-c2ccccc2)n1	none
Cc1cc(/C(N)=N/OC(=O)c2cccc(Cl)c2)no1	ssDAF12 agonist 1.5, hcDAF-12 act 7.1 (no result: DAX1 inh-1) | LXRb hcDAF ctr inactive | hcDAF12 ag inactive
COc1ccc(C(=O)N(C)C(C)c2nccs2)cc1OC1CCN(C(C)=O)CC1 (configuration not stated)	none
CCCC1=NN2C(=N)/C(=C\c3cc(C)n(Cc4ccccc4)c3C)C(=O)N=C2S1	none
Cc1ccc(C(=O)Cn2c(=N)n(N)c3ccccc32)cc1	ssDAF12 agonist 1.6, DAX1 inh-1 4.6, hcDAF-12 act 7.5 | LXRb hcDAF ctr inactive | hcDAF12 ag inactive
Cn1c2ccc(CC(=O)O)cc2c2cc(CC(=O)O)ccc21	none
CCCCOC(=O)Nc1ccc(N(C)C)cc1	hgDAF-12 ag 11.3, hcDAF-12 act 7.2, DAX1 inh-2 4.4 | LXRb hcDAF ctr inactive | hcDAF12 ag 5.8
C=C1CSc2nc(=O)c3c4c(sc3n21)CCCC4	hcDAF-12 act 7.0 | LXRb hcDAF ctr inactive | hcDAF12 ag inactive
CCNC(=O)N(C)[C@H]1C[C@H]2c3[nH]c4cccc(-c5ccc6c(c5)OCO6)c4c3CCN2C[C@H]1[C@H](C)O	none (no result: DAX1 inh-1)
CC(C)c1ccc(Nc2nc(CC(=O)O)cs2)cc1	hgDAF-12 ag 22, hcDAF-12 act 9.4 | LXRb hcDAF ctr inactive | hcDAF12 ag 6.0
CC1=NN(c2ccccc2)C(=O)C1C(=O)c1ccccc1 (configuration not stated)	none
CCOC(=O)/C(C#N)=C/c1c[nH]c2ccccc12	hcDAF-12 act 9.0 | LXRb hcDAF ctr inactive | hcDAF12 ag inactive
Cc1ccc(-c2cc(C(=O)NN=Cc3c(O)ccc4ccccc34)[nH]n2)cc1C	none (no result: DAX1 inh-1)
CCCCn1c2ccc(F)cc2c2nnc(NN)nc21	none
O=C(CCC(=O)NCCCc1ccccc1)NCCCc1ccccc1	hcDAF-12 act 7.7 | LXRb hcDAF ctr inactive | hcDAF12 ag inactive
CCOC(=O)CC1(C)Oc2ccccc2N1S(=O)(=O)c1ccc(C)cc1 (configuration not stated)	none (no result: DAX1 inh-1)
CNc1c2cccc(C)c2nc2c(C(=O)NCCN(C)C)cccc12	ssDAF12 agonist 4.1, hcDAF-12 act 38 | LXRb hcDAF ctr inactive | hcDAF12 ag inactive
O=C(COC(=O)c1cccc(F)c1)Nc1cccc(S(=O)(=O)N2CCOCC2)c1	none
Cc1cnc(NC(=O)C2COc3ccccc3O2)s1 (configuration not stated)	hcDAF-12 act 9.2 | LXRb hcDAF ctr inactive | hcDAF12 ag 7.2
COc1ccc(CCNC(C)=O)cc1	none
CS(=O)(=O)N1N=C(c2ccccc2)CC1c1ccc2c(c1)OCO2 (configuration not stated)	hcDAF-12 act 7.0 | LXRb hcDAF ctr inactive | hcDAF12 ag 7.4
CC1ON=C(c2ccccn2)N(Cc2ccc(S(C)(=O)=O)cc2)C1=O (configuration not stated)	hcDAF-12 act 10.3 (no result: DAX1 inh-1) | LXRb hcDAF ctr inactive | hcDAF12 ag inactive
Cc1ccc(Nc2nc(N/N=C/c3c[nH]c4ccccc34)nc(N3CCOCC3)n2)cc1	ssDAF12 agonist 1.1, hcDAF-12 act 7.5 | LXRb hcDAF ctr inactive | hcDAF12 ag inactive
C=C(C)CSc1nnc(-c2cc(-c3ccccc3)n[nH]2)n1N	none (no result: DAX1 inh-1)
CC(C)[C@H](N)C(=O)N[C@H](C(=O)N1CCC2CCN(S(=O)(=O)c3ccccc3)CC21)C(C)C (some centres not stated)	none (no result: DAX1 inh-1)

From PubChem BioAssay
